# Data taken from PubChem BioAssay (NCATS).
# Results filed as inconclusive are left out. A number with no mark means an inactive call. Activity calls are given as the source filed them. Calls come from the whole dose curve; as a rule, active = well fitted curve in the direction sought with a large enough effect; inconclusive = small, poorly fitted or top-dose-only effect, or another doubt; inactive = no such curve, though single readings can be large; an effect the other way counts as inactive or inconclusive.
# Target: Metallo-beta-lactamase type 2 (Klebsiella pneumoniae) (UniProt C7C422)
# Test: qHTS to identify inhibitors of the New Delhi Metallo-beta-lactamase (NDM): assay validation screen against the NCATS LOPAC Collection (AID 1794843);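 note: nitrocefin turnover by NDM-1 measured as 485 nm absorbance at plateau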
# Conditions: NDM-1 enzyme, nitrocefin hydrolysis, absorbance 485 nm; series mostly up to 38.4 µM; activity change, negative = inhibition: at the top concentration
# Method in brief: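 NDM-1 at 2 nM final in 50 mM HEPES pH 7.0 with 1 uM ZnSO4 and 0.01% Tween20 was preincubated with library compounds in DMSO. Nitrocefin (50 uM stock) was then added, and absorbance at 485 nm was read at the kinetic plateau.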
# % is set by controls: 0 for no effect and ±100 for the full control effect.
# Metallo-beta-lactamase type 2 (Klebsiella pneumoniae), sequence (C7C422 whole entry, looked up): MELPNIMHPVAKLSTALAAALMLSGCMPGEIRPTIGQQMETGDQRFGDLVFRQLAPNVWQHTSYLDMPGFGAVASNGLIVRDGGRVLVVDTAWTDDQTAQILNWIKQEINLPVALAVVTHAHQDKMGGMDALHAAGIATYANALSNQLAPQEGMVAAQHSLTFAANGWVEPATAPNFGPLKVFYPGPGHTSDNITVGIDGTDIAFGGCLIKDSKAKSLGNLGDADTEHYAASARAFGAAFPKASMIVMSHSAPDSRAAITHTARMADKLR
row,SMILES,"activity change, negative = inhibition [%]"
1,COc1cc(/C=C(\C#N)C(=O)Nc2nnc(C(F)(F)F)s2)ccc1OCc1ccc(C(F)(F)F)cc1C(F)(F)F,0.0461
2,NC(N)=NC(N)=Nc1cccc(Cl)c1,5.06
3,Oc1cc2c(cc1O)C(c1ccccc1)CNCC2 (stereo unspecified),-0.247
4,CC#CCOC(=O)c1c(C)nc2sc3c(c2c1N)CCC(O)C3 (stereo unspecified),1.04
5,NCCNS(=O)(=O)c1cccc2c(Cl)cccc12,1.33
6,CCCn1c(=O)c2c(ncn2C)n(CCC)c1=O,6.2
7,CNCCNS(=O)(=O)c1cccc2cnccc12,-10.2
8,CN1CCC2(CCN3CCc4c(oc5ccccc45)C3C2)N(C)C1=O (stereo unspecified),4.6
9,Cn1c(=O)c2c(nc(/C=C/c3cccc(Cl)c3)n2C)n(C)c1=O,-6.93
10,CCCCCCCCCCCCCCSCC(=O)O,-6.49
11,Nc1ccc(-c2nc3ccc(-c4nc5ccc(N)cc5[nH]4)cc3[nH]2)cc1,0.396
12,Cc1nc(N=Nc2cc(S(=O)(=O)O)c3cc([N+](=O)[O-])cc(S(=O)(=O)O)c3c2)c(COP(=O)(O)O)c(C=O)c1O,-10.3
13,O=C(O)[C@H]1NCCC[C@H]1C(=O)O,2.92
14,C[C@]12C=CC(=O)C=C1CC[C@@H]1C2=CC[C@]2(C)[C@@H](C(=O)CN3CCN(c4cc(N5CCCC5)nc(N5CCCC5)n4)CC3)CC[C@@H]12,4.75
15,C[N+](C)(C)CC=O,-2.37
16,Cc1cccc(C)c1OCC(N)C(C)C (stereo unspecified),0.867
17,COCc1nc2c([nH]1)c(=O)n(C)c(=O)n2CC(C)C,-5.87
18,CN1C2CCC1CC(OC(c1ccccc1)c1ccccc1)C2 (stereo unspecified),-1.78
19,COc1ccccc1N1CCN(CCCCN2C(=O)c3ccccc3C2=O)CC1,2.92

row,SMILES,"activity change, negative = inhibition [%]"
1,Nc1ncnc2c1ncn2C1CCCC1,-8.91
2,Cc1cc(Cn2cnc3c2C[C@@H](C(=O)O)N(C(=O)C(c2ccccc2)c2ccccc2)C3)ccc1N,-1.34
3,O=C(O)CCC(=O)N1CCCC1C(=O)O (stereo unspecified),-7.72
4,COC(=O)[C@H](NC(=O)c1cc(-c2ccccc2)nc2ccccc12)c1ccccc1,-0.582
5,COc1ccc(CCN(C)CCc2ccc(OC)c(OC)c2)cc1OC,-0.737
6,C=C1C(=O)O[C@@H]2[C@H]3O[C@]3(C)CCC=C(C)CC[C@@H]12,3.27
7,Nc1nc2c(nc(Br)n2C2OC3COP(=O)(O)O[C@@H]3C2O)c(=O)[nH]1 (stereo partly specified),0.198
8,O=C(O)C1=CCCN(CCON=C(c2ccccc2)c2ccccc2)C1,-0.148
9,O=C(O)c1ccccc1Nc1ccccc1,2.71
10,N=S(=O)(O)Cc1noc2ccccc12,1.78
11,CC1CNCCN1S(=O)(=O)c1cccc2cnccc12 (stereo unspecified),-6.54
12,CCCn1c(=O)c(C)cn2nc(N)nc12,-0.53
13,NC1(C(=O)O)CC1,-0.11
14,C[C@@H](NCCc1ccc(O)cc1)[C@@H](O)c1ccc(O)cc1,-10.9
15,COc1ccc(C(=O)NCc2cccnc2)cc1C(=O)NCc1cccnc1,1.44
16,CN(C)CCCc1cc(C(=O)Nc2ccc(-c3ccncc3)cc2)ccc1O,40.3
17,CCCCCCN(CCCCCC)C(=O)Cc1c(-c2ccc(F)cc2)[nH]c2ccccc12,-2.87
18,CC(C)(C)c1cc(/C=C(\C#N)C(N)=S)cc(C(C)(C)C)c1O,1.73
19,COc1cc2c(CCNC(C)=O)c[nH]c2cc1O,2.42

# Target: Glutathione peroxidase 1 (Homo sapiens) (UniProt P07203)
# Test: Primary qHTS Assay for Inhibitors of Recombinant Selenoprotein Glutathione Peroxidase 1 (GPX1) (AID 1845191); note: nearly all actives have a fitted effect of over 65% in size
# Conditions: recombinant GPX1, GR-coupled NADPH fluorescence, 15 min; series mostly up to 48.8 µM; activity, negative = inhibition: at the top concentration
# Method in brief: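 10 nM GPX1 + cpd, 30 min RT; start w/ 1 mM GSH, 0.5 mM cumene hydroperoxide, 0.5 mM NADPH, 100 nM GR, 0.01% BSA; buffer 50 mM Tris-HCl pH 7.5, 2 mM EDTA, 150 mM NaCl; Fl 340/450, 0 & 15 min.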
# Glutathione peroxidase 1 (Homo sapiens), sequence (P07203 whole entry, looked up): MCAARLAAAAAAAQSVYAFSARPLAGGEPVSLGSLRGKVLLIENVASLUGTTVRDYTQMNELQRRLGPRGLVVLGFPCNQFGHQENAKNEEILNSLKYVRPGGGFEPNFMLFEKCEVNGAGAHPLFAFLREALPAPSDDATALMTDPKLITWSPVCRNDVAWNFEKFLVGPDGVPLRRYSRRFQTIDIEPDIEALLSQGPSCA
SMILES,Potency,"activity, negative = inhibition [%]",outcome
COc1cc(/C=C(\C#N)C(=O)Nc2nnc(C(F)(F)F)s2)ccc1OCc1ccc(C(F)(F)F)cc1C(F)(F)F,inactive,–,–
NC(N)=NC(N)=Nc1cccc(Cl)c1,–,-20,–
Oc1cc2c(cc1O)C(c1ccccc1)CNCC2 (stereo unspecified),–,2.84,–
CC#CCOC(=O)c1c(C)nc2sc3c(c2c1N)CCC(O)C3 (stereo unspecified),–,–,inactive
NCCNS(=O)(=O)c1cccc2c(Cl)cccc12,–,–,inactive
CCCn1c(=O)c2c(ncn2C)n(CCC)c1=O,–,-18.5,–
CNCCNS(=O)(=O)c1cccc2cnccc12,–,-15.6,–
CN1CCC2(CCN3CCc4c(oc5ccccc45)C3C2)N(C)C1=O (stereo unspecified),–,4.77,–
Cn1c(=O)c2c(nc(/C=C/c3cccc(Cl)c3)n2C)n(C)c1=O,–,–,inactive
CCCCCCCCCCCCCCSCC(=O)O,–,-0.456,–
Nc1ccc(-c2nc3ccc(-c4nc5ccc(N)cc5[nH]4)cc3[nH]2)cc1,–,-14.1,–
Cc1nc(N=Nc2cc(S(=O)(=O)O)c3cc([N+](=O)[O-])cc(S(=O)(=O)O)c3c2)c(COP(=O)(O)O)c(C=O)c1O,–,2.77,–
O=C(O)[C@H]1NCCC[C@H]1C(=O)O,–,-3.13,–
C[C@]12C=CC(=O)C=C1CC[C@@H]1C2=CC[C@]2(C)[C@@H](C(=O)CN3CCN(c4cc(N5CCCC5)nc(N5CCCC5)n4)CC3)CC[C@@H]12,–,-34.6,–
C[N+](C)(C)CC=O,–,-17.7,–
Cc1cccc(C)c1OCC(N)C(C)C (stereo unspecified),–,–,inactive
COCc1nc2c([nH]1)c(=O)n(C)c(=O)n2CC(C)C,–,-1.42,–
CN1C2CCC1CC(OC(c1ccccc1)c1ccccc1)C2 (stereo unspecified),–,-3.22,–
COc1ccccc1N1CCN(CCCCN2C(=O)c3ccccc3C2=O)CC1,–,–,inactive

SMILES,Potency,"activity, negative = inhibition [%]",outcome
Nc1ncnc2c1ncn2C1CCCC1,–,-2.06,–
Cc1cc(Cn2cnc3c2C[C@@H](C(=O)O)N(C(=O)C(c2ccccc2)c2ccccc2)C3)ccc1N,–,–,inactive
O=C(O)CCC(=O)N1CCCC1C(=O)O (stereo unspecified),–,–,inactive
COC(=O)[C@H](NC(=O)c1cc(-c2ccccc2)nc2ccccc12)c1ccccc1,–,–,inactive
COc1ccc(CCN(C)CCc2ccc(OC)c(OC)c2)cc1OC,–,-4.9,–
C=C1C(=O)O[C@@H]2[C@H]3O[C@]3(C)CCC=C(C)CC[C@@H]12,–,–,inactive
Nc1nc2c(nc(Br)n2C2OC3COP(=O)(O)O[C@@H]3C2O)c(=O)[nH]1 (stereo partly specified),–,–,inactive
O=C(O)C1=CCCN(CCON=C(c2ccccc2)c2ccccc2)C1,–,–,inactive
O=C(O)c1ccccc1Nc1ccccc1,–,-6.76,–
N=S(=O)(O)Cc1noc2ccccc12,–,–,inactive
CC1CNCCN1S(=O)(=O)c1cccc2cnccc12 (stereo unspecified),–,-11.8,–
CCCn1c(=O)c(C)cn2nc(N)nc12,–,–,inactive
NC1(C(=O)O)CC1,–,–,inactive
C[C@@H](NCCc1ccc(O)cc1)[C@@H](O)c1ccc(O)cc1,–,1.86,–
COc1ccc(C(=O)NCc2cccnc2)cc1C(=O)NCc1cccnc1,–,-4.06,–
CN(C)CCCc1cc(C(=O)Nc2ccc(-c3ccncc3)cc2)ccc1O,–,–,inactive
CCCCCCN(CCCCCC)C(=O)Cc1c(-c2ccc(F)cc2)[nH]c2ccccc12,–,-1.33,–
CC(C)(C)c1cc(/C=C(\C#N)C(N)=S)cc(C(C)(C)C)c1O,–,–,inactive
COc1cc2c(CCNC(C)=O)c[nH]c2cc1O,–,2.03,–
